ssDAF-12 act = activators of S. stercoralis DAF-12 nuclear receptor; 370,000 tested, 1% active; activation, % at 6.8 µM; HEK293 ssDAF-12/GRIP1 lit1-tk-luc reporter, luminescence; % of 3 µM dafachronic acid response; AID 652126;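 active = activation above the mean over all tested compounds plus 3 SD, cut at about 0.9% in these data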;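 also: 0% = DMSO-only wells and 100% = 3 µM delta7-dafachronic acid wells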
DAX1 inh-1 = blocks DAX1 repression of SF-1 activated StAR promoter | inhibition, % at 6.8 µM | 370,000 tested, 1.1% active | HEK293T StAR-luciferase reporter, SF-1/DAX-1 repression relief | AID 652010;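 active = inhibition above the mean over all tested compounds plus 3 SD, cut at about 3.6% in these data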;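 also: 0% = DAX-1 cells with DMSO and 100% = cells lacking DAX-1 with DMSO; higher inhibition means more luminescence from relief of DAX-1 repression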
hgDAF-12 ag = agonists of H. glycines DAF-12 nuclear receptor | activation, % at 6.8 µM | 370,000 tested, 1.8% active | HEK293 GAL4-hgDAF12 UAS-luciferase reporter, agonist luminescence; normalized to butyrate control;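 active = activation above a cutoff set at the mean of all screened compounds plus 3 SD, cut at about 10% in these data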;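 also: 0% = DMSO wells and 100% = sodium butyrate wells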
hcDAF12 agonist = activates DAF-12 receptor from parasite H. contortus; HEK293 hcDAF-12 lit1-tk-luc reporter, luminescence; 0% DMSO, 100% Δ7-dafachronic acid; activation, % at 6.8 µM; 370,000 tested, 1.4% active;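 active = activation above the mean of all tested compounds plus 3 SD, cut at about 5.5% in these data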;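 also: 100% = response to 3 µM Δ7-dafachronic acid high control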
DAX1 inh-2 = inhibits human nuclear receptor DAX1 | HEK293 Gal4-DAX1 luciferase reporter, luminescence | inhibition, % at 6.75 µM | 340,000 tested, 0.99% active;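 active = inhibition above the mean over all tested compounds plus 3 SD, cut at about 4.2% in these data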;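 also: 0% = DAX1-transfected cells with DMSO and 100% = empty-vector control cells with DMSO; inhibition shows as a rise in luminescence from relieved DAX1 repression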
Target sequence (P51843 207-470 limits assumed): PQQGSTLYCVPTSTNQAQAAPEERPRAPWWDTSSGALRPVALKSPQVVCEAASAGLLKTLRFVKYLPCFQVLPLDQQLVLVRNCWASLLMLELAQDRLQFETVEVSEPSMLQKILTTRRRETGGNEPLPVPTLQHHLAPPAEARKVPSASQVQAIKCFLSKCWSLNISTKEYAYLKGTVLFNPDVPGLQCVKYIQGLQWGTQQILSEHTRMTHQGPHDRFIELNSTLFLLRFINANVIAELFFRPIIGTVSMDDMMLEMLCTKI
DAX1 conf = confirmation of human DAX1 (NR0B1) inhibitors | shares compounds with DAX1 inh-1 | 2,400 tested, 87% active | HEK293T StAR-promoter luciferase reporter, SF-1/DAX-1 repression | inhibition, % at 6.8 µM;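 active = inhibition above the average of every tested compound plus 3 SD, cut at about 3.8% in these data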;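 also: 0% = DAX-1 cells with DMSO and 100% = no DAX-1 control cells with DMSO; active compounds raise luminescence by relieving repression of the StAR reporter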
SF1 mutant ctr = nonselective inhibitor or artifact in SF-1 mutant DAX1 counter-screen; HEK293 StAR-luciferase, SF-1 AF2 mutant, luminescence; 2,400 tested, 78% active; inhibition, % at 6.8 µM; shares compounds with DAX1 inh-1; AID 652136;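 active = inhibition above the mean of all tested compounds plus 3 SD, cut at about 3% in these data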;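 also: 0% = DAX-1 transfected cells with DMSO and 100% = cells without DAX-1 with DMSO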
LXRb hcDAF ctr = LXR-beta agonism as hcDAF-12 counter-screen. shares compounds with hcDAF12 agonist. HEK293 Gal4-LXR tk-luc reporter, luminescence, 24 h; normalized: DMSO 0%, positive control 100%. activation, % at 6.8 µM. 3,400 tested, under 10 active. AID 743027;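 active = mean percent activation of the reporter above a cutoff set as the average over tested compounds plus their standard deviation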
hcDAF12 conf = confirmation of H. contortus DAF-12 agonists. shares compounds with hcDAF12 agonist. HEK293 hcDAF-12 lit1-tk-luc reporter, luminescence; % of Δ7-dafachronic acid response. activation, % at 6.8 µM. 3,400 tested, 61% active. AID 743032;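 active = mean activation across triplicate tests above the threshold derived from the earlier primary screen, cut at about 5.5% in these data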;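 also: 0% = DMSO only wells and 100% = 3 µM Δ7-dafachronic acid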
hgDAF12 ag = hgDAF-12 agonism, confirmation assay; shares compounds with hgDAF-12 ag; HEK293 GAL4-hgDAF12 luciferase reporter, agonist mode; percent of butyrate response; activation, % at 6.8 µM; 3,300 tested, 80% active; AID 743050;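 active = mean activation over triplicate wells above the hit cutoff derived from the earlier primary screen, cut at about 11% in these data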;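 also: 0% = DMSO low control and 100% = 2 mM sodium butyrate high control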
LXRb DAF12 ctr = counter-screen for DAF-12 agonists: agonists of human LXR-beta; activation, % at 6.8 µM; shares compounds with hgDAF-12 ag; AID 743051; HEK293 Gal4-LXR luciferase reporter, 24 h; 3,300 tested, under 10 active;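 active = mean activation of the triplicate above a set limit carried over from the primary screen, none filed active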
* marks the source's active call; other numbers are inactive results; x = no result given. A selection: hits, their analogues and other compounds. The true share with any hit is near 4.1%.

SMILES	ssDAF-12 act	DAX1 inh-1	hgDAF-12 ag	hcDAF12 agonist	DAX1 inh-2	LXRb hcDAF ctr	hcDAF12 conf	others
COc1cc2c(cc1/C=C/[N+](=O)[O-])OCO2	-2	-1	-4	-1	-1	x	x
CC/C(=N\NC(=O)c1ccccc1)c1c(O)n(C2CCCCC2)c(=O)[nH]c1=O	-1	4.8*	15*	3	1	x	x	DAX1 conf=2;SF1 mutant ctr=1;hgDAF12 ag=2;LXRb DAF12 ctr=0
Cc1ccc(OCCOc2cccc(C=C3C(=O)NC(=O)NC3=O)c2)cc1	1.1*	3	12*	6.6*	-3	1	7.3*
CN(C)C(Cc1ccccc1)C(=O)c1c[nH]c2ccccc12 (configuration not stated)	0	1	2	6.8*	-1	0	2
CC(C)[C@H](NC(=O)N1C[C@H]2C[C@@H](C1)c1cccc(=O)n1C2)C(=O)Nc1ccccc1F	-1	0	-1	-2	1	x	x
COc1ccc(CN2Cc3cc(N4CCOCC4)ccc3-n3nncc3C2)cc1	-2	1	0	-2	x	x	x
COc1cc(/C=C2/C(=O)NC(=O)N(c3ccccc3)C2=O)ccc1O	0	0	2	7.0*	2	0	1
Cn1c(O)c(/C=C2\C=Nc3ccccc32)c(=O)n(C)c1=O	0	0	0	7.7*	0	0	5
COc1ccc(C2=NCC(=S)Nc3ccc(Cl)cc32)cc1Cl	-1	-1	-2	0	1	x	x
COc1ccc(-n2nc(C(=O)NCC(=O)N3CCC4(CC3)OCCO4)c3ccccc3c2=O)cc1Cl	1	1	14*	6.6*	3	0	4	hgDAF12 ag=12*;LXRb DAF12 ctr=0
Cc1ccc(-c2nc(N3CCOCC3)s[n+]2-c2ccccc2)cc1	1.5*	4.0*	15*	12*	1	1	5	hgDAF12 ag=8;LXRb DAF12 ctr=1
Cc1cc(/C=C2\C(=O)NC(=O)N(c3ccc(Br)cc3)C2=O)c(C)n1C	-1	0	-1	7.1*	0	0	-1
N#CCCC#N	-1	0	1	-2	x	x	x
Cc1ccc(N2C(=O)NC(=O)/C(=C/c3ccc(OC(=O)c4cccs4)cc3)C2=O)cc1	-1	1	2	-2	1	x	x
COC(=O)C1=C(c2cccc(OC)c2OC)C[C@@H]2CC[C@H]1N2C(=O)NC1CCCCC1	-1	0	0	-1	2	x	x
Cc1c(C(c2ccc(F)cc2)c2c(O)c3ccccc3oc2=O)c(=O)n(-c2ccccc2)n1C (configuration not stated)	-1	0	-3	-2	2	x	x
CCc1c(C)nc(N)nc1N1N=C1SCC(=O)OC	-2	0	1	0	1	x	x
CC1CC(OP(O)(=S)c2ccc(N(C)C)cc2NC(=O)c2cccs2)CC(C)(C)C1 (configuration not stated)	0	2	11*	8.8*	2	0	4
Cc1cc(N=Nc2ccccc2C)ccc1N	0	2	15*	4	6.0*	x	x	hgDAF12 ag=13*;LXRb DAF12 ctr=1
CC12CC[C@H]3[C@@H](CCC4(O)C[C@H](O)CCC34/C=N/NC(=O)c3ccccc3F)C1(O)CCC2C1=CC(=O)OC1 (some centres not stated)	-1	0	6	4	1	x	x
O=C1NC(=O)[C@]2(Cc3ccccc3N3CCN(c4ccccc4)CC32)C(=O)N1c1ccccc1 (some centres not stated)	1.8*	1	8	7.6*	1	0	0
C=C(C=O)CC1CC(O)[C@]2(C)OC3CC4OC5C[C@]6(C)O[C@]7(C)CCC8OC9C[C@]%10(C)OC%11C(C)=CC(=O)OC%11CC%10OC9C[C@@H](C)C8OC7CC6O[C@]5(C)C/C=C\C4OC3CC2O1 (some centres not stated)	-2	x	-9	-5	x	x	x
CC(=Nc1ccccc1N)c1c(O)n(C)c(=O)n(C)c1=O	1	0	8	6.6*	4.5*	0	1
CC12CC[C@H]3[C@@H](CCC4(O)C[C@H](O)CCC34/C=N/NC(=O)c3ccccc3O)C1(O)CCC2C1=CC(=O)OC1 (some centres not stated)	1	1	-3	17*	1	0	6.8*
O=C(N/N=C/c1c(O)n(CCC2=CCCCC2)c(=O)[nH]c1=O)c1ccccc1	0	2	7	2	0	x	x
SMILES	ssDAF-12 act	DAX1 inh-1	hgDAF-12 ag	hcDAF12 agonist	DAX1 inh-2	LXRb hcDAF ctr	hcDAF12 conf	others
N#Cc1c(Br)n(C2OC(CO)C(O)C2O)c2ncnc(N)c12 (configuration not stated)	-1	0	18*	1	7.6*	x	x	hgDAF12 ag=10;LXRb DAF12 ctr=1
NC(Cc1ccccc1)c1nc2ccccc2[nH]1 (configuration not stated)	0	0	1	2	2	x	x
O=C1NC(=O)N(Cc2ccccc2)C(=O)/C1=C\C=C\c1ccco1	-1	1	4	2	0	x	x
O=C(c1cc2c(s1)-c1ccccc1OC2)N1CCC2(CC1)OCCO2	0	0	14*	3	3	x	x	hgDAF12 ag=19*;LXRb DAF12 ctr=1
CC(=O)c1ccc(NC(=O)N2C[C@H]3C[C@@H](C2)c2cccc(=O)n2C3)cc1	-1	0	1	-2	3	x	x
Nc1cc(C(=O)Nc2ccccc2F)ccc1N1CC2CC(C1)c1cccc(=O)n1C2 (configuration not stated)	-1	1	3	7.0*	0	0	0
COc1ccc(CN2Cc3cc(-c4ccccc4)ccc3-n3nncc3C2)cc1	-1	-1	3	-1	x	x	x
COc1ccccc1CCNCc1cc2c(cc1[N+](=O)[O-])OCO2	0.9*	0	1	8.4*	1	0	-1
O=C(NC(CCC(O)CO)P(=O)(Oc1ccccc1)Oc1ccccc1)OCc1ccccc1 (configuration not stated)	-1	1	0	0	x	x	x
